Bcl-XL Bim block = inhibitors of Bim-Bcl-XL binding, primary screen, biochemical, multiplexed, bead flow cytometry, human Bcl-XL | inhibition, % at 10 µM | Bcl-2-like protein 1 (Homo sapiens), Q07817 | hit rate 0.04% among 190,000 | Bim peptide-Bcl-XL binding, fluorescence | AID 1007, 2008
Bcl-W Bim block = inhibitors of Bim binding to Bcl-W, primary screen, biochemical, multiplexed, bead-based flow cytometry; Bcl-2-like protein 2 (Homo sapiens), Q92843; Bim peptide-Bcl-W binding; hit rate 0.02% among 190,000; inhibition, % at 10 µM;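 further: 0% = bound tracer without compound and 100% = peptide blocker; higher means less fluorescent Bim peptide bound to Bcl-W beads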
Bim-Bfl-1 = inhibitors of Bim binding to Bfl-1, primary screen, biochemical, multiplexed, bead-based flow cytometry | Bcl-2-related protein A1 (Homo sapiens), Q16548 | Bim-Bfl-1 binding inhibition | inhibition, % at 10 µM | hit rate 0.12% among 190,000 | AID 1008, 2008;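 further: 0% = wells without compound plus tracer and 100% = blocker peptide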
Bcl-2 Bim block = inhibitors of Bim-Bcl-2 binding, primary screen, biochemical, multiplexed, human Bcl-2 family. Apoptosis regulator Bcl-2 (Homo sapiens), P10415. Bead-based flow cytometry, Bim peptide-Bcl-2 binding. inhibition, % at 10 µM. hit rate 0.06% among 190,000; in the data active means inhibition above about 40%;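 further: 0% = no compound wells with probe peptide and 100% = reference peptide inhibitor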
Target sequence (P10415 whole entry, looked up): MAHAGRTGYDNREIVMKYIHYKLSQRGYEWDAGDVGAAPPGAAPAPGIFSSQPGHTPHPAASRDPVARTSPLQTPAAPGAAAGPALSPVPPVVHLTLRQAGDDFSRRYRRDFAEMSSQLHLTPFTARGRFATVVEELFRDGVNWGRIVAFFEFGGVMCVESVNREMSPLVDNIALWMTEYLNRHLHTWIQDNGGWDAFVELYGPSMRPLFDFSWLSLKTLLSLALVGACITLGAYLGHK
Arbovirus anti = antivirals against arbovirus infection, primary screen, cell-based, full library, 10K replicate subset | arbovirus infection cell-based antiviral screen | inhibition, % at 10 µM | hit rate 0.37% among 200,000; in the data active means inhibition above about 30%
Bcl-B Bim block = inhibitors of Bim-Bcl-B binding, primary screen, biochemical, multiplexed, human Bcl-2 family; bead-based flow cytometry, Bim peptide-Bcl-B binding; inhibition, % at 10 µM; hit rate 0.073% among 190,000; AID 951, 2007;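 further: 0% = tracer peptide without compound and 100% = reference inhibitor peptide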
Target sequence (Q9HD36 whole entry, looked up): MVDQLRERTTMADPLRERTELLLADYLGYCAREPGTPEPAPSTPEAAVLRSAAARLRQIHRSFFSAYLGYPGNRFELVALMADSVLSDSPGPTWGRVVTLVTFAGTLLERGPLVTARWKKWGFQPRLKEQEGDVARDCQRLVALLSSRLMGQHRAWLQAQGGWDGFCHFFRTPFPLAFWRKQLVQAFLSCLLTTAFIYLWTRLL
Bim-Bcl-XL DR = Bim-Bcl-XL interaction inhibitors, hit retest, confirmation, biochemical, dose response, multiplexed, HTS hits. shares compounds with Bim-Bfl-1. bead-based flow cytometry, Bim-Bcl-XL binding. inhibition of binding at 100 µM. 40 tested, under 10 active. AID 2084, 2009; call rule not given here
Starred values were filed as active, the others as inactive; / = not tested or not shown. Only some compounds are listed: those with a hit (about 0.56% of all), similar ones and a draw of the others. Unless noted, no stated cut-off is given here; in the data, active means inhibition above about 40%.

SMILES	Bcl-XL Bim block	Bcl-W Bim block	Bim-Bfl-1	Bcl-2 Bim block	Arbovirus anti	Bcl-B Bim block	others
Cc1cc2[nH]c3ccccc3c2c(C)n1	-1	1	-2	-3	-9	-2
Cn1c2c(c(=O)[nH]c1=O)C(c1cccc(O)c1)C1=C(N2)c2ccccc2C1=O (configuration not stated)	-2	-1	-4	0	-22	-3
O=[N+]([O-])c1c(NCCCO)cc(Sc2nc3ccccc3s2)c2nonc12	1	8	61*	8	-32	3	Bim-Bcl-XL DR=-1
Oc1ccc(NCc2ccccc2OCc2ccccc2)cc1	1	16	34	11	-10	-10	Bim-Bcl-XL DR=-0.78
COc1ccc(N2C(=O)C(Cl)=C(NC3C(=O)N(c4ccccc4)N(C)C3C)C2=O)cc1 (configuration not stated)	/	/	/	/	/	/	Bim-Bcl-XL DR=-3.9
CCOc1ccc(N(CC(=O)Nc2c(C)n(C)n(-c3ccccc3)c2=O)S(=O)(=O)c2ccccc2)cc1	-6	-3	-11	-3	-6	-8
CCOc1ccc(N(CCCCO)C(=S)NC(=O)c2ccc(C)c(Br)c2)cc1	1	-1	8	2	-4	0
CC(C)OC(=O)c1c(NC(=O)c2cccs2)sc2c1CCCC2	0	6	-10	-2	6	-6
CC(=O)Nc1ccc(-n2cc(-c3ccccc3)[nH]c2=S)cc1	-5	-1	27	-1	5	-37	Bim-Bcl-XL DR=-10
Cc1ccc(-c2nc3c(c(=O)[nH]c(=O)n3Cc3ccccc3)n2C)o1	2	9	40*	8	15	-4
CCNCc1ccccc1OCc1ccccc1	1	-2	-3	0	-2	-2
O=C(Nc1sc2c(c1C(=O)O)CCC2)c1ccco1	-4	5	-11	-3	10	-6
Cc1nc(NS(=O)(=O)c2ccccc2C)c2c3c(sc2n1)CCC3	-3	-2	-2	-3	38*	-2
Oc1ccc(Nc2nc(NCC3CCCO3)c3ccccc3n2)cc1 (configuration not stated)	0	-2	0	-2	41*	-7
Clc1cccc(Cl)c1CNc1ccc(N2CCCC2)cc1	4	25	59*	21	-1	2
CC(=O)N1CC[n+]2c(-c3ccc(Cl)cc3Cl)csc21	-12	-7	4	0	-16	-23
CCn1c(SCc2nc3scc(-c4ccccc4)c3c(=O)[nH]2)nnc1-c1cccs1	-6	-8	4	5	0	-3
COc1ccc(N2C(=O)C(Cl)=C(Oc3cccc(OC)c3)C2=O)cc1	-8	0	43*	2	1	-39	Bim-Bcl-XL DR=-8.2
CCOC(=O)C1(CCOC)CCN(C(=O)c2ccccc2-c2cccc(C)c2)CC1	0	0	-2	-1	2	-2
COc1cccc(N=Nc2c(=O)[nH]n3c(=O)c4c([nH]c23)CCC4)c1	0	-3	-3	-6	9	0
O=C1c2ccccc2C(O)N1c1ccc(Cl)cc1 (configuration not stated)	0	0	-10	-7	29	-3
CCn1nnc(NC(=O)C(C)(c2ccccc2)c2ccccc2)n1	-2	-4	-6	1	-8	-5
Cc1nc(Nc2nc3ccccc3o2)nc2c1CCC2	-2	-3	0	-2	-6	-2
COCCn1c(SCc2nc3scc(-c4ccc(Cl)cc4)c3c(=O)[nH]2)nnc1-c1cccc(C)c1	-5	-4	-4	-2	32*	-3
Clc1ccc2c(N/N=C/c3ccccc3Br)ccnc2c1	-4	16	43*	28	1	33
SMILES	Bcl-XL Bim block	Bcl-W Bim block	Bim-Bfl-1	Bcl-2 Bim block	Arbovirus anti	Bcl-B Bim block	others
Cc1ccc(N2C(=O)C3CC(c4ccccc4)=C4C5C=CC(C6C(=O)N(c7ccc(C)cc7)C(=O)C56)C4C3C2=O)cc1 (configuration not stated)	4	3	12	9	33*	5
CC(C)c1ccc(S(=O)(=O)/N=C2/C=CC(=O)c3ccccc32)cc1	1	9	42*	6	-7	-16
O=C1C(Cl)=C(N2CCN(c3ccccc3[N+](=O)[O-])CC2)C(=O)c2ccccc21	1	27	68*	15	-36	-17	Bim-Bcl-XL DR=4.3
O=C(c1ccccc1NS(=O)(=O)c1ccc(Br)s1)N1CCCC1	38	31	49*	27	7	-3
O=C(Nc1ccc(Cl)cc1)c1ccc(OCC2CCCO2)cc1 (configuration not stated)	-1	0	-5	-2	-4	-6
N/C(Cc1ccc(Cl)c(Cl)c1)=N\OC(=O)c1cccs1	8	15	14	29	-10	41*
O=c1oc(-c2cccs2)nc2scc(-c3cccs3)c12	13	2	9	11	71*	-29
Cc1nnc(Sc2cc(NCCO)c([N+](=O)[O-])c3nonc23)s1	3	14	55*	12	-39	0	Bim-Bcl-XL DR=8.4
Cn1c(=O)c2c(nc(Sc3ncnn3CC(=O)NC(C)(C)C)n2C)n(C)c1=O	1	3	0	2	6	1
COc1ccc(-c2cc(=O)c3cc(OC)ccc3o2)cc1	0	3	0	1	-13	1
NC(=O)c1cc([N+](=O)[O-])ccc1NCCN1C(=O)c2ccccc2C1=O	-2	-6	-5	-7	3	-6
CCOC(=O)C1(CCCc2ccccc2)CCN(C2CCSCC2)CC1	-3	-6	-6	-3	30*	-6
Oc1ccc(C2=Nn3c(nnc3-c3ccco3)SC2)cc1O	55*	35	15	17	-23	36
O=C(O)c1ccccc1N/N=C\c1ccnc2ccccc12	-5	-2	-2	3	31*	-1
COc1ccc(OC)c(NC(=O)c2cc(-c3ccc(C)cc3O)n[nH]2)c1	-1	2	-7	-9	31*	-7
Cc1ccc(C(=O)N2C(CC(=O)Nc3ccc(Cl)cc3)C(=O)NC3CCCCC32)cc1 (configuration not stated)	0	-1	-2	-2	-20	-3
O=C(NCc1ccccc1)c1ccc2nc(-c3ccco3)c(-c3ccco3)nc2c1	7	19	43*	17	1	5	Bim-Bcl-XL DR=15
O=C(/C=C/c1ccnc2ccccc12)c1cccs1	-4	-4	-1	-1	-3	-6
NC(=O)c1c(NC(=O)C2CCCO2)sc2c1CCCC2 (configuration not stated)	42*	32	39	30	-8	28
O=[N+]([O-])c1cc(Cl)ccc1N1CCCC1	0	0	-9	-2	2	-2
Cc1ccccc1OCc1nnc(SC(C)C(=O)O)n1Cc1ccccc1 (configuration not stated)	-1	-1	-3	-3	-1	-7
Cc1nc2scc(-c3cccs3)c2c(=O)o1	-2	0	-13	-2	0	-8

Source: PubChem
